Compound activity as filed in PubChem BioAssay.
Shiga toxin inh – blocks Shiga toxin action in Vero cells | inhibition, % at 38.7 µM | AID 2315 | 9.2% of 290,000 active | Vero cells, Shiga toxin protein synthesis inhibition reporter; in the data active = inhibition mostly above about 28%, no sharp cut-off; inactive = mostly below about 43%; also: 0% is about no effect
Pf growth 96h – inhibits malaria parasite growth, 96 h. P. falciparum luciferase reporter growth, 96 h. Potency, µM (top dose mostly 28.7 µM), without a hit: top-dose activity change, negative = inhibition, actives largely listed as inhibitors. 6.9% of 320,000 active; also: potency is read from the fitted curve at half-maximal effect; % is scaled to controls: 0 for no effect and ±100 for the full control effect
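Two-generation exposure (96 h) targets delayed-death phenotype. Reporter parasites carrying integrated firefly luciferase, in red cells at 2% hematocrit and 0.05% parasitemia final, kept at 37 C, 5% CO2; luminescence loss indicates inhibition.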
CHX counter – affects cycloheximide protein synthesis inhibition readout, counter-screen | AID 2314 | cell reporter, cycloheximide protein synthesis inhibition counterscreen | max response, % | 12% of 300,000 active; in the data active = max response mostly above about 13%, no sharp cut-off; inactive = mostly below about 14%; also: read at 38.3 µM for the half of the compounds with a filed dose; 0% is about no effect
HCMV antiviral – blocks human cytomegalovirus replication; HFF cells, HCMV-luciferase reporter, 72 h; hits give low values; AID 1259415; activity change, negative = inhibition, % at 57.5 µM; 4.5% of 410,000 active; in the data active = activity change below about -60%; inconclusive = no clear call, values can overlap the other calls; inactive = above about -39%; also: % is scaled to controls: 0 for no effect and ±100 for the full control effect
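Human foreskin fibroblasts infected with luciferase-reporter HCMV at MOI 1 PFU/cell, compounds at two doses. Luciferase measured 72 h post infection; normalized to buffer-only basal and Salinomycin (10uM) controls.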
Pf growth 48h – P. falciparum growth inhibition at 48 hours (one generation); 5.9% of 310,000 active; AID 504832; Potency, µM (titrated, usually from 28.7 µM), without a hit: top-dose activity change, negative = inhibition, most hits filed as inhibitors; P. falciparum luciferase growth in erythrocytes, 48 h; also: potency is read from the fitted curve at half-maximal effect; % is scaled to controls: 0 for no effect and ±100 for the full control effect
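First compound was added to culture medium, then infected red cells at 0.1% parasitemia and 2% hematocrit (final). After incubation at 37 C under 5% CO2, luciferase detection reagent was dispensed and light output recorded.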
* hit, by the source's call; ? = inconclusive; . = no result given. A selection: hits, their analogues and other compounds. The true share with any hit is near 20%. Unless noted, calls follow the shape of the dose curve; as a rule, active = well fitted inhibition curve with a large enough effect; inconclusive = small, poorly fitted or top-dose-only effect, or another doubt; inactive = no such curve, though single readings can be large or run the other way.

SMILES	Shiga toxin inh	Pf growth 96h	CHX counter	HCMV antiviral	Pf growth 48h
Cc1ccc(N(CC(=O)N2CCCC2)S(C)(=O)=O)cc1C	-7	7.4µM*	-2	65	-17%
CNC(=S)NNC(=O)c1sccc1OCc1cccc(C(F)(F)F)c1	26	13µM*	4	39	?
Cc1ccc(C(CC(=O)Nc2ccc(F)c(Cl)c2)N2Cc3ccccc3C2=O)cc1 (centres undefined)	.	.	.	-104*	.
CCOC(=O)C1=C(CS(=O)(=O)c2ccc(F)cc2)NC(=O)NC1c1ccc(OCC)c(OC)c1 (centres undefined)	.	.	.	-16	.
Cc1nc2ncnn2c(N2CCN(C(c3ccccc3)c3ccccc3)CC2)c1C	11	0.37µM*	-2	-69*	?
Cc1nn(CC(=O)c2cccc(Cl)c2)c(C)c1[N+](=O)[O-]	23	-4%	24*	-10	-17%
CCCCCCC(=O)Nc1ccc2nc3c(=O)n(C)c(=O)n(C)c3nc2c1C	.	.	.	6	.
Cc1cc(C)n(CC(=O)N/N=C/c2ccc3c(c2)OCO3)n1	12	3.7µM*	1	?	32%
CCCCNc1c(-c2cccc(-c3ccc(OC)cc3)c2)nc2cc(C)ccn12	.	.	.	-102*	.
CCOC(=O)c1ccc(NC(=O)CCc2nc(-c3ccccc3)no2)cc1	-12	13µM*	-6	-3	0%
CCOc1cc(NS(=O)(=O)c2ccc(NC(C)=O)cc2)c(OCC)cc1NC(=O)c1cccs1	-1	5%	-1	-79*	-4%
CC1(C)C(=O)Nc2ccccc2N1C(=O)CSc1nc(-c2ccccc2)cs1	29	-14%	16*	-63*	10%
CCCC(=O)N1CC2(C1)CN(C(=O)CN1CCOCC1)[C@H](CO)c1c2c2ccc(OC)cc2n1C	.	.	.	1	.
COc1ccc(OC)c(S(=O)(=O)NCc2ccc3c(c2)CCN3C(=O)c2cccc(C)c2)c1	.	.	.	-80*	.
O=[N+]([O-])c1cc(/C=N/N2CCN(Cc3ccccc3)CC2)ccc1Cl	-6	?	-1	.	10%
O=C(c1ccc2c(c1)N(Cc1ccc(F)cc1)C(=O)c1ccccc1S2)N1CCC2(CC1)OCCO2	.	.	.	-10	.
CC(C)c1nnc(-c2ccc(Cl)cc2)c(N(C)C)n1	-14	9.3µM*	3	-29	?
Cc1ccc(NC(=O)C(=O)Nc2ccccn2)cc1	69*	-11%	38*	-17	64%
Cc1cc(=O)nc2c3ccccc3n(C(C)C(=O)Nc3cc(F)ccc3F)n12 (centres undefined)	-9	10µM*	2	-35	?
Cc1ccc(Cl)cc1N1CCN(C(=O)c2noc3c2CCCC3)CC1	.	.	.	48	.
CCCCCC(=O)Nc1ccc(Cc2ccncc2)cc1	23	12µM*	11	1	-19%
Cc1ccc(Cn2ncc3c(N4CCN(CCc5ccccc5)CC4)ncnc32)cc1	-3	?	-2	-31	6.6µM*
O=C(CN1CCCCC1)Nc1ccc(N2CCCCCC2)cc1	44	24%	17*	-27	?
CC(=O)NC(C)c1cc(F)c2cccnc2c1O (centres undefined)	.	?	.	-9	?
O=C(Sc1ccccc1)c1cccc(Cn2cc(C(F)(F)F)ccc2=O)c1	-4	1%	2	-9	6%
SMILES	Shiga toxin inh	Pf growth 96h	CHX counter	HCMV antiviral	Pf growth 48h
O=C(Nc1nc2cc3c(cc2s1)OCO3)c1cccc(N2C(=O)CCC2=O)c1	50*	66%	25*	-18	61%
O=C(NCc1n[nH]c(=S)n1-c1ccc(Br)cc1)c1ccc(S(=O)(=O)N2CCCCC2)cc1	4	29%	-1	?	4%
C/C(=N\NC(=O)COc1ccc(C(C)(C)C)cc1)c1ccccc1	18	-10%	-2	7	-25%
O=S(=O)(c1ccc(Br)cc1)N1CCN(c2cc(-c3ccccc3)nc3ncnn23)CC1	13	-10%	-3	?	-20%
CCOc1ccc(S(=O)(=O)N2CCN(C(=S)NC3CC3)CC2)cc1	-9	?	-1	?	4.1µM*
O=C(Nc1ccc([N+](=O)[O-])cc1)Nc1ccc(N2CCOCC2)c2nonc12	-15	0%	-10	?	?
[O-][n+]1onc2c1CCC(=N/O)/C2=N\Nc1ccccc1	55	4.7µM*	19*	.	7.4µM*
COc1ccc(C2=NN(c3ccccc3)C(=O)/C2=C\c2ccc(O)c(OC)c2)cc1	22	?	14	8	13µM*
Cc1cc(C)c(S(=O)(=O)Nc2ncccc2C)c(C)c1	3	-25%	1	-10	-4%
O=C(CCN1C(=O)/C(=C/c2ccccc2F)SC1=S)NCCc1ccc(O)cc1	-5	16%	-3	-93*	14%
Cn1cc(S(=O)(=O)c2ccccc2)c(=O)c2cc(F)c(N3CCN(c4ccc(F)cc4)CC3)cc21	.	.	.	-2	.
CC1CN=C(N(C(=O)Nc2ccccc2)C(C)c2ccccc2)S1 (centres undefined)	47	-20%	13*	30	?
C#CCOCCOCCOCCNc1nc(N2CCN(C(=O)Cn3cc(CCCN=C(N)N)nn3)CC2)nc(N2CCN(C(=O)[C@H]([C@@H](C)CC)n3cc(CCC(=O)O)nn3)CC2)n1	-13	-15%	-4	-5	-11%
COc1cc(/C=C2\CCOC2=O)cc(OC)c1OC	-10	-17%	2	28	0%
O=C(Nc1nnc(-c2ccc3c(c2)OCCO3)o1)c1ccc(Cc2ccccc2)cc1	-19	36%	-6	?	.
CCN1C(=NCc2ccco2)N[C@@H](c2cccc(C(F)(F)F)c2)C(C(=O)OC)=C1C	-3	45%	-1	-11	?
Cc1ccc(-n2nc3c(N4CCC(C(=O)N5CCCCCC5)CC4)nnc(C)c3c2C)cc1	18	12µM*	-4	.	?
Cc1ccc(CNc2ncnc3ccc(-c4ccoc4C)cc23)o1	.	.	.	-30	.
COc1cc([N+](=O)[O-])ccc1Nc1nc(C)cc(C)n1	-16	9.3µM*	1	?	15%
CCCCNC(=O)c1nc2cc(C)c(C)cc2nc1-c1cccc(Br)c1	.	.	.	-94*	.
CC(=O)c1cccc(NC(=O)c2cccc(S(=O)(=O)N(C)C)c2)c1	8	.	13*	-16	34%
COc1ccccc1-c1nnc(SCC(=O)NC2CCS(=O)(=O)C2)n1N (centres undefined)	18	37%	6	3	6%
Cc1ccc(O)c(C(=O)c2cnc3c(c2)CN(C)C(=O)N3)c1	-9	.	2	-4	?
O=C(Nc1nncs1)c1ccc2c(c1)OCO2	55*	?	22*	80	73%
COc1cc(C(=O)NCC(c2cccs2)N2CCOCC2)ccc1OCc1ccccc1 (centres undefined)	.	.	.	-2	.
C/C(Cc1nnn(-c2cc(C)on2)n1)=N\O	10	69%	-1	-34	64%
COc1ccccc1N1CCN(C(CNS(=O)(=O)c2cc(F)ccc2F)c2cccnc2)CC1 (centres undefined)	6	?	-2	-19	?
